# Among all 370,000 compounds or so, about 4,700 (1.3%) were called active.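 Rule for the calls: active = inhibition above the plate cutoff, the mean of all test compounds on that plate plus 3 SD (cut at about 35% in these data); inactive = the rest.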 The full list was thinned out, with actives kept by preference.
# Assay: small molecules binding CAG repeat RNA – biochemical, fluorescence, primary screen (AID 651821);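 note: 0% = DMSO alone and 100% = 100 µM mitoxantrone as full dye displacement; higher means more dye released from RNA so lower well fluorescence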
# Conditions: r(CAG) RNA repeat, TO-PRO-1 dye displacement fluorescence; at 3 µM; hits give high values
row,SMILES,inhibition
1,O=S1(=O)c2c(cccc2N2CCCCC2)O[C@H](COCc2ccccc2)CN1C1CC1,5.4% (inactive)
2,COC(=O)C1=C(C)N(Cc2cccc(C(F)(F)F)c2)C(=NCc2ccccc2)NC1c1ccccc1C(F)(F)F (centres undefined),4.41% (inactive)
3,CC[C@@H](C)[C@H](NC(=O)CCc1c(C)c2cc3c4c(oc3c(C)c2oc1=O)CCCC4)C(=O)O,36.8% (active)
4,C/C(=N/OC(=O)c1ccc(Br)cc1)c1ccc(C)cc1,-2.66% (inactive)
5,CCOc1ccc(NC(=O)C(C)N2C(=O)c3ccccc3C2=O)cc1 (centres undefined),-4.17% (inactive)
6,COc1cccc(CNC(=O)C2CCCN(c3nc4ccccc4o3)C2)c1OC (centres undefined),4.36% (inactive)
7,CC(=O)c1ccc(NC(=O)c2cc(-c3cccs3)on2)cc1,-1.84% (inactive)
8,Cc1noc(NS(=O)(=O)c2ccc(N3CC(O)=C(c4ccccc4)C3=N)cc2)c1C,2.76% (inactive)
9,Cc1cc(C)cc(OCC(=O)Nc2ccc(N3CCOCC3)cc2N2CCOCC2)c1,-4.13% (inactive)
10,CCc1ccc(NC(=O)CCNS(=O)(=O)c2cccs2)cc1,-0.02% (inactive)
11,CC(C)[C@@H](C)/C=C/[C@@H](C)[C@H]1CC[C@@H]2[C@]1(C)CCC1[C@]23C=C[C@]2(C[C@@H](O)CC[C@]12C)N(c1ccc([N+](=O)[O-])cn1)O3 (some centres undefined),27.1% (inactive)
12,CN1CCN(S(=O)(=O)c2cccc(C(=O)Nc3sccc3C#N)c2)CC1,44.6% (active)
13,CN[C@H]1C[C@H]2c3[nH]c4c(-c5ccccc5)cccc4c3CCN2C(=O)[C@H]1[C@H](C)O,1.12% (inactive)
14,Cc1cc(C)cc(OCC(=O)NCc2cc(C)nc3ccccc23)c1,-3.64% (inactive)
15,COC(=O)C[C@@H]1CC[C@@H]2[C@@H](COc3ccc(NC(=O)Nc4ccc(F)c(F)c4)cc3C(=O)N2C)O1,3.67% (inactive)
16,CNS(=O)(=O)c1ccc(NC(=O)C2CC(=O)N(c3ccc(Cl)cc3)C2)cc1 (centres undefined),6.47% (inactive)
17,Cc1ccc(C(=O)Oc2coc(CSc3nnc(NC(=O)c4cccs4)s3)cc2=O)cc1C,68.7% (active)
18,CCOC(=O)C1=C(C)NC(SC)=NC1c1ccccc1 (centres undefined),0.67% (inactive)
19,O=C(Nc1cccc(Cl)c1)Nc1ccccc1NS(=O)(=O)c1cccs1,48.5% (active)
20,O=C(Nc1ccccc1)Nc1nc2ccccc2s1,41.3% (active)
21,Cc1ccc(OCCCC(=O)Nc2ccc(S(=O)(=O)Nc3cc(C)nc(C)n3)cc2)cc1,24.9% (inactive)

row,SMILES,inhibition
1,O=C(CN1C(=O)NC(Cc2c[nH]c3ccccc23)C1=O)Nc1ccccc1C(F)(F)F (centres undefined),2.5% (inactive)
2,CC(C)NC(=O)/C(C#N)=C\c1ccc(N(C)C)c(Br)c1,-7.35% (inactive)
3,COC(=O)C1=C(C)N(Cc2ccccc2C(F)(F)F)C(=NCc2ccc(OC)cc2)NC1c1cccc(C(F)(F)F)c1 (centres undefined),1.76% (inactive)
4,Cc1noc(C)c1C(=O)N1CCC1(C)C(=O)NS(=O)(=O)c1ccc(C#N)cc1 (centres undefined),0.97% (inactive)
5,C=C(C)CNC(=S)Nc1ccc(S(=O)(=O)Nc2cnc3ccccc3n2)cc1,19.2% (inactive)
6,O=S(=O)(NC(=S)Nc1ccccc1)c1ccc(F)cc1,1.19% (inactive)
7,O=C(O)c1ccc2c(c1)C(=O)N(c1ccc(/C=C/C(=O)c3ccccc3)cc1)C2=O,46.3% (active)
8,Cc1ccc(S(=O)(=O)N(C)C)cc1NC(=O)/C=C/c1cccs1,0.22% (inactive)
9,CC(CCN1CCC(C(O)(c2ccccc2)c2ccccc2)CC1)Oc1ccc(C(F)(F)F)cc1 (centres undefined),2.52% (inactive)
10,CC(c1c[nH]c2ccccc12)c1c(-c2ccccc2)n(C)c2ccccc12 (centres undefined),8.54% (inactive)
11,CN1C(=O)c2cc(NS(C)(=O)=O)ccc2OC[C@@H]2O[C@@H](CC(=O)NCc3ccc(-c4ccccc4)cc3)CC[C@H]21,4.86% (inactive)
12,COc1ccc(-c2cc(=O)oc3cc(OC(C)C(=O)NCC4CCC(C(=O)O)CC4)ccc23)cc1 (centres undefined),8.77% (inactive)
13,O=C1NC(=O)C2C1C(c1ccc([N+](=O)[O-])cc1)=NN2Cc1ccccc1 (centres undefined),10.9% (inactive)
14,CCOC(=O)N1CCN(C(=O)C[C@H]2C[C@@]3(C(=O)OC)C(=C[C@H](C4CCCC4)O[C@@H]3C)N(Cc3ccccc3)C2=O)CC1,1.98% (inactive)
15,Cc1noc(NS(=O)(=O)c2ccc(NC(=O)c3oc4ccc(F)cc4c3C)cc2)c1C,75.7% (active)
16,CC(Sc1ncnc2c1cnn2-c1ccccc1)C(=O)Nc1ccc(N2CCOCC2)cc1 (centres undefined),5.83% (inactive)
17,O=C(N[C@H](Cc1ccccc1)C(=O)N1CCCN(Cc2cccs2)CC1)[C@H]1O[C@@H](n2ccc(=O)[nH]c2=O)[C@H](O)[C@@H]1O,1.68% (inactive)
18,Cc1ccccc1NC(=O)COC(=O)c1ccc(Sc2ncn[nH]2)c([N+](=O)[O-])c1,6.52% (inactive)
19,OC(c1ccccc1)(c1ccccc1)C1CCN(CCCOc2ccc(-c3ccsc3)cc2)CC1,9.5% (inactive)
20,O=C(Nc1ccc(F)cc1)N1CCCC(c2nc3c(nnn3Cc3ccccc3Cl)c(=O)[nH]2)C1 (centres undefined),0.69% (inactive)
21,CC(=O)Nc1ccc(NC(=O)c2ccc3c(c2)C(=O)N(c2ccccc2C)C3=O)cc1,-2.08% (inactive)

row,SMILES,inhibition
1,CCCCCCCCN1C(=O)[C@@H](CC(=O)NCc2ccccc2)C[C@@]2(C(=O)OC)C1=C[C@H](C(C)(C)C)O[C@@H]2C,1.31% (inactive)
2,Cc1ccc(NC(=O)CC2S/C(=N/N=C3\CCCc4ccccc43)NC2=O)cc1 (centres undefined),42.2% (active)
3,NS(=O)(=O)c1ccc(NC(=S)NNC(=O)c2cccs2)cc1,-2.42% (inactive)
4,COC(=O)[C@]12C[C@H](CC(=O)NCC34CC5CC(CC(C5)C3)C4)C(=O)N(Cc3ccc(Cl)cc3Cl)C1=C[C@H](COCc1ccccc1)O[C@@H]2C,10.5% (inactive)
5,O=C(CCCCCN1C(=O)C2C3C=CC(C3)C2C1=O)Nc1ccccc1 (centres undefined),-0.35% (inactive)
6,C/C(CC(=O)Nc1cccc(C(F)(F)F)c1)=N\NC(=O)C(=O)NCC(C)C,-2.81% (inactive)
7,COc1ccc(N2CCN(CCNS(=O)(=O)c3ccc(Cl)s3)CC2)cc1,-0.11% (inactive)
8,O=c1ccc2cc(S(=O)(=O)Nc3ccccc3F)ccc2o1,-1.01% (inactive)
9,Cc1cc(Br)cn2c(Cc3cccc(F)c3)c(-c3cccc(Br)c3)nc12,48.4% (active)
10,COc1ccc(Cl)cc1NC(=O)COC(=O)C(CC(C)C)N1C(=O)C2CC=CCC2C1=O (centres undefined),-0.39% (inactive)
11,O=C(CN(c1cc(C(F)(F)F)ccc1Cl)S(=O)(=O)c1ccccc1)NCc1cccnc1,-7.03% (inactive)
12,Cc1ccnc(NS(=O)(=O)c2ccc(NC(=O)c3oc4ccc(F)cc4c3C)cc2)n1,33.3% (inactive)
13,CCN(CC)CCn1c2c(c(SCC(=O)Nc3nc4ccccc4s3)nc1=O)CCCC2,-6.14% (inactive)
14,CC1CC1C(=O)OCC(=O)c1c(N)n(C)c(=O)n(C)c1=O (centres undefined),-4.36% (inactive)
15,CC(=O)Oc1ccc(C)cc1N1C(=O)c2ccc(C(=O)O)cc2C1=O,4.11% (inactive)
16,O=C(Nc1nncs1)c1cccc(S(=O)(=O)N2CCCCC2)c1,0.89% (inactive)
17,C=CCN1C(=O)[C@@H](CC(=O)N2CCN(C(=O)OCC)CC2)[C@]2(C(=O)OCC)CCCCC/C=C/12,1.94% (inactive)
18,Cc1ccc(C)c(CN2CCC(CNC(=O)C3CCCN(c4ncnc5c4nc4n5CCCCC4)C3)CC2)c1 (centres undefined),-1.34% (inactive)
19,Cc1ccc(OCc2nnc(SC/C=C/c3ccccc3)n2Cc2ccco2)cc1,5.16% (inactive)
20,COc1cccc(NC(=O)N(C)C[C@@H]2OCc3cn(nn3)CCCC(=O)N([C@@H](C)CO)C[C@H]2C)c1,1.49% (inactive)
21,COc1cc(C(=S)NC2CCCCC2)ccc1O,4.7% (inactive)

row,SMILES,inhibition
1,Cc1ccccc1NC(=O)C1CCN(c2ncccn2)CC1,-0.95% (inactive)
2,O=C(O)CC/C(=C\c1cc2c(cc1Br)OCO2)c1nc2ccccc2s1,38.8% (active)
3,CCCCC[C@@H]1C=C(C(=O)OCC)[C@H](c2ccccc2)N1S(=O)(=O)c1ccc(C)cc1,5.36% (inactive)
4,CSc1nsc(NC(=O)Nc2ccccc2)n1,38.9% (active)
5,COc1ccc(C#CCNCc2ccc(OC)cc2OC)cc1,7.62% (inactive)
6,COc1cc(/C=C/C(=O)O)cc(S(=O)(=O)Nc2ccccc2C(=O)NCCc2ccccc2)c1OC,31.7% (inactive)
7,Cc1ccc(Sc2cc(C(=O)c3ccccc3C(=O)O)ccc2[N+](=O)[O-])cc1,72.1% (active)
8,CC1CCCCN1S(=O)(=O)c1ccc(C(=O)Nc2nnc(-c3cccs3)o2)cc1 (centres undefined),49% (active)
9,O=C(NCc1ccccc1)[C@H]1CCCN1C(=O)[C@@H]1CCCN1C(=O)c1ccc(Cl)cc1Cl,1.95% (inactive)
10,Cc1c(C(C)c2ccccc2O)[nH]c2ccccc12 (centres undefined),4.84% (inactive)
11,Cc1csc(CN(C)C(=O)CC2C(=O)NCCN2CC(C)(C)C)n1 (centres undefined),-3.94% (inactive)
12,O=C(CCC1CCN(C(=O)c2cccc(Cl)c2F)CC1)Nc1ccccc1,-5.06% (inactive)
13,O=S(=O)(Nc1ncnc2sccc12)c1cccc(F)c1,5.08% (inactive)
14,Cc1cc(F)ccc1S(=O)(=O)Nc1ncnc2scc(-c3ccc(F)cc3)c12,40.3% (active)
15,COc1ccc(OCC(=O)Nc2nnc(-c3ccco3)s2)cc1,35.6% (active)
16,Cc1ccc(C)c(NC(=O)CCS(=O)(=O)c2ccccc2)c1,5.79% (inactive)
17,Nc1nc2c(ncn2[C@@H]2O[C@H](C(=O)N[C@H](Cc3ccccc3)C(=O)NCC3CCCCC3)[C@@H](O)[C@H]2O)c(=O)[nH]1,6.66% (inactive)
18,CCCCN(C(C)=O)c1ccc2c(c1)C1CC2CCN1Cc1ccccc1 (centres undefined),-3.96% (inactive)
19,COc1ccc(S(=O)(=O)Nc2ccc3c(c2)C(=O)N([C@H](C)CO)C[C@H](C)[C@@H](CN(C)C)OCCCC[C@H](C)O3)cc1,8.48% (inactive)
20,CC[C@@H]1Cc2cc(O)ccc2C2=C1c1ccc(O)cc1C[C@H]2CC,6.76% (inactive)
21,CCOC(=O)[C@]12CCCCC/C=C\1N(Cc1ccc(OC)cc1)C(=O)[C@H]2CC(=O)NCc1ccc(C)o1,3.94% (inactive)
